Test results as given in PubChem BioAssay AID1671202 (University of Kansas High Throughput Screening Laboratory, 2021).
Several values for one entry are separate records, joined by “and”; a condition that tells them apart may be missing. Equal values may be shown once. In all, about 190,000 compounds went through this assay and about 6,900 (3.6%) were called active. For the sample, actives were picked, then their nearest neighbours and some compounds at random. Unmarked numbers belong to inactive results. No stated cut-off is given here; in the data, active means inhibition above about 50%; inactive means the rest.

These compounds were tested against Huntingtin (Homo sapiens) (UniProt P42858) (assay: mutant huntingtin-calmodulin interaction inhibitors – biochemical, AlphaScreen, primary screen (AID 1671202;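 further: 0% = both proteins with DMSO and 100% = one protein alone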)). Settings: AlphaScreen His-mHTT/GST-CaM binding, luminescence; at 15 µM, hits give high values.
Huntingtin (Homo sapiens), sequence (P42858 whole entry, looked up, stated change not applied): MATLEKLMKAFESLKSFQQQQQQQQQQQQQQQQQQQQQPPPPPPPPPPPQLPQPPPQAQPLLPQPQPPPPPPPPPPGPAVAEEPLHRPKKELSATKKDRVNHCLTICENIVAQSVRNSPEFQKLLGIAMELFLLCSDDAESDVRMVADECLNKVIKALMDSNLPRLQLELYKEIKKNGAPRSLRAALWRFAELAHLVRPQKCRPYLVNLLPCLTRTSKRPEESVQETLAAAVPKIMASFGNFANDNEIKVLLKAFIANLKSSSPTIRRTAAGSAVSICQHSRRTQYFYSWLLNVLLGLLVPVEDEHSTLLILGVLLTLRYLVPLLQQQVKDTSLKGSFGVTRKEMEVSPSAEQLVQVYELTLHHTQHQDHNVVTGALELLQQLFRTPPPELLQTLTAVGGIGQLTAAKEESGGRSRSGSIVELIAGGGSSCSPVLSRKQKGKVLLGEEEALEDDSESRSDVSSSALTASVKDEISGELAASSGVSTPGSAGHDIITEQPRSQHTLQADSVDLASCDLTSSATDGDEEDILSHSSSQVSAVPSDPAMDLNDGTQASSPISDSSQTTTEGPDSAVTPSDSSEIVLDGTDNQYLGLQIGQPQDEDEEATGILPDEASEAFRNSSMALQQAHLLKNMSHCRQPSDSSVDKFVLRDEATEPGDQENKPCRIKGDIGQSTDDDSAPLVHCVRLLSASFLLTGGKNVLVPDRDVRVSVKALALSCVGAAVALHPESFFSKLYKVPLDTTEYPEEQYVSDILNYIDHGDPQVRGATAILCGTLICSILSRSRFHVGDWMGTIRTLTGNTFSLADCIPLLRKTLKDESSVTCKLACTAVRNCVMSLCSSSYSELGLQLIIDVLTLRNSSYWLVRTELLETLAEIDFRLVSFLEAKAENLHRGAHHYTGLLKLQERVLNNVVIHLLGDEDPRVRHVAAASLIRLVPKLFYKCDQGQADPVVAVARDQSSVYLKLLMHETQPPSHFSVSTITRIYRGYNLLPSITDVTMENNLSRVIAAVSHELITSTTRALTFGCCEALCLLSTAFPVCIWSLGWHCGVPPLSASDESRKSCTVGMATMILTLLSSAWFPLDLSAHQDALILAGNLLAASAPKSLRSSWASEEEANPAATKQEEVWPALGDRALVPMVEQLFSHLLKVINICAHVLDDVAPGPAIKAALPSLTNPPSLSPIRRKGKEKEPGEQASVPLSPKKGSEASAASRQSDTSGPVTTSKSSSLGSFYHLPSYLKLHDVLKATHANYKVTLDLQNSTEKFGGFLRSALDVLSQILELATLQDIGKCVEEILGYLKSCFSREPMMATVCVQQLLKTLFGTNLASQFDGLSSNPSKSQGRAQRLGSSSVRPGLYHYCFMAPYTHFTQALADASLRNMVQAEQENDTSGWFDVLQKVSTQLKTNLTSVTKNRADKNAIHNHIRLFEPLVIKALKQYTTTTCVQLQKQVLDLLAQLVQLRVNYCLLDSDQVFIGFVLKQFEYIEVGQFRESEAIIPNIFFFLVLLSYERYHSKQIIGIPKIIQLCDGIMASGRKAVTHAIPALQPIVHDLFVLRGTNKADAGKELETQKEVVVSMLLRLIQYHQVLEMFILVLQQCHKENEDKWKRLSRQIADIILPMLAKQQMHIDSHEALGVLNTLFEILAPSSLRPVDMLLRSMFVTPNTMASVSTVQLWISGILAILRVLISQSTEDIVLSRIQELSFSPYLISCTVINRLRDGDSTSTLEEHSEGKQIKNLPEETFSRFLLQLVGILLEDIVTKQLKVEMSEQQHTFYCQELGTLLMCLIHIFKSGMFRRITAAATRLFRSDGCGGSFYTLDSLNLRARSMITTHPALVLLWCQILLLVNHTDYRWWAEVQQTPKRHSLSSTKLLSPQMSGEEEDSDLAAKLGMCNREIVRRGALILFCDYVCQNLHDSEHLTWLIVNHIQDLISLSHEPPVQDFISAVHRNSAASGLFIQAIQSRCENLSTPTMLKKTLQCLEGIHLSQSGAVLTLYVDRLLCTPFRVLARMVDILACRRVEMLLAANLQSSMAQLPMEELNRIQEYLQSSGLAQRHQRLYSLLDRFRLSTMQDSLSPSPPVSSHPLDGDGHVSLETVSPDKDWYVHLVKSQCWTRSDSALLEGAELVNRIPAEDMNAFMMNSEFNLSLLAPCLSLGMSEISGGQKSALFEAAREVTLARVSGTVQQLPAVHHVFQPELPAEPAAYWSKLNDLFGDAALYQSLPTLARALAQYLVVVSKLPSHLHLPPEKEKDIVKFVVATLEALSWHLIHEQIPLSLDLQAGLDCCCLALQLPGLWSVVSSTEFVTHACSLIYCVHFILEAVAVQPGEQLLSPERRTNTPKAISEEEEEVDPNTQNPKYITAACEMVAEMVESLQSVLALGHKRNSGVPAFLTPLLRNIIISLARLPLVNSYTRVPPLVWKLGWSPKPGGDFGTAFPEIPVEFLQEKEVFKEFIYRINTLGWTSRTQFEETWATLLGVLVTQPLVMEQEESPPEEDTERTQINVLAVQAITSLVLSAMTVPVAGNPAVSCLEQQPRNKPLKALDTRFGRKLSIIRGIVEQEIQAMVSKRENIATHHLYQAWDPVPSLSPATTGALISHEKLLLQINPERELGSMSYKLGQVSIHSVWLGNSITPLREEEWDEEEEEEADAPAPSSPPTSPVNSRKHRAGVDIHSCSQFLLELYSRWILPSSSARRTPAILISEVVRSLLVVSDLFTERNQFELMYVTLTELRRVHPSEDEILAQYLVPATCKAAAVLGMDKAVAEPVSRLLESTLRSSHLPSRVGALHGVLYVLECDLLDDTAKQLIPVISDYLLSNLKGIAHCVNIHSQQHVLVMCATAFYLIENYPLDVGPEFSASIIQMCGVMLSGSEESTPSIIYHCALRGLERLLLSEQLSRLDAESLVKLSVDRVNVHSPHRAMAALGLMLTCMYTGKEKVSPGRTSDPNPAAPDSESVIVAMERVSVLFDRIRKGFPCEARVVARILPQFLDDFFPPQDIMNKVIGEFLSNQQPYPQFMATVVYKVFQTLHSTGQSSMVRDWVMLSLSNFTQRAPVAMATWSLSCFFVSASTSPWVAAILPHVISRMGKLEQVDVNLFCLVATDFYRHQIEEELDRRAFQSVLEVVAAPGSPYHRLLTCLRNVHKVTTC

Structure (SMILES) | inhibition
CSc1cccc(NC(=O)NCCNc2cc(-n3ccnc3C)nc(C)n2)c1 | 99.9% (active)
CC(=O)c1sc(NC(=O)c2ccccc2[N+](=O)[O-])nc1C | -19.4%
O=C(NC1CC2CC1N(C(=O)NCCc1ccccc1)C2)c1cccnc1 (stereo not given) | 0.1%
O=C(NCCN1CCOCC1)C1CC(=O)N(CCc2c[nH]c3ccc(F)cc23)C1 (stereo not given) | -6.88%
CC(=O)C1=C(C)NC(SCC(=O)c2ccccc2)=C(C#N)C1c1ccc(Br)cc1 (stereo not given) | -23.7%
CCCC1c2cccn2CCN1C(=O)Nc1ccccc1C (stereo not given) | 6.33%
Cc1ccc(NC(=O)CSc2cccc3cccnc23)c(C)c1 | 86% (active)
Cc1ccc(C(=O)N2CCC(CC(=O)NCCN3CCCCCC3)CC2)cc1 | 13.3%
Cc1ccccc1NCc1cc(=O)oc2cc(O)c(O)cc12 | 29.6%
O=C(/C=C/c1ccco1)Nc1c2c(nn1-c1ccc(Cl)cc1)CSC2 | 98% (active)
COc1cc(CN2CCc3nc(N4CCCC4)ncc3C2)cc(OC)c1OC | 11.5%
O=C(Nc1ccc(N2CCN(C3CCCC3)C2=O)nc1)c1cc(F)cc(F)c1 | -7.5%
Fc1ccc(CSc2nnnn2-c2ccc3c(c2)OCO3)cc1 | -29%
COc1ccc(-c2coc3c(C)c4oc(=O)c5ccccc5c4cc23)cc1F | 2%
O=C1CSC(c2ccccc2[N+](=O)[O-])N1c1ccc(Br)cc1 (stereo not given) | 28%
O=C(COc1ccc(Cl)cc1Cl)NCCSc1c[nH]c2ccccc12 | 61% (active)
CC(=O)Nc1cc2nn(-c3ccc(Cl)cc3)nc2cc1C | 0.6% and -5%
COc1ccccc1C(=O)Nc1nc2n(n1)C(c1ccccc1)C=C(c1ccc(Cl)cc1)N2 (stereo not given) | 51% (active)
COc1ccc(C(CC(=O)N2CCN(c3ccccc3)CC2)c2c(O)cc(OC)cc2OC)cc1 (stereo not given) | 34.4%
COc1cccc(-c2noc(C3CCCN3C(=O)Nc3ccc4c(c3)OCCO4)n2)c1 (stereo not given) | 13.9%
Cc1n[nH]c(C)c1S(=O)(=O)N1CCC(C(=O)Nc2ccc(Br)cc2)CC1 | -8%
O=C1CN(C(=O)c2ccccc2F)C(c2ccc(F)cc2)c2cc(F)ccc2N1 (stereo not given) | -4%
CCCn1cnc2c1c(=O)n(CC)c(=O)n2-c1ccc(C)cc1 | 0.6%

Structure (SMILES) | inhibition
CCCN(CCC)CCCNC(=O)CSc1nc2nc(C)c(Cc3ccccc3)c(C)n2n1 | 7%
O=C(CSc1nccc(N2CCCCC2)n1)Nc1cc(C(F)(F)F)ccc1Cl | -12.5%
C=CCNC(=O)c1cc(=O)[nH]c2c(Cl)cccc12 | 2.2%
COc1cccc2cc(-c3nc(-c4ccc5c(c4)OCO5)cs3)c(=O)oc12 | -9%
COc1ccc(-c2csc(/C(C#N)=C/Nc3cccc([N+](=O)[O-])c3)n2)cc1 | -1%
CC(Oc1ccccc1)C(=O)Nc1nc(-c2ccccc2)cs1 (stereo not given) | -30%
Cc1cc(O)c2c(=O)c(-c3csc(C)n3)c(C(F)(F)F)oc2c1 | 1%
COc1cccc(C(=O)N2CCC(Oc3nc4c(C)ccc(C)c4s3)CC2)c1OC | 64.4% (active)
Cc1cccc(NS(=O)(=O)c2ccc3nnc(C)n3c2)c1 | 5%
COc1cc(NC(=O)c2noc3c2CCCC3)cc(OC)c1OC | 1.68%
COc1ccc(OC)c(-c2cc(C(=O)Nc3nc4c(s3)CCCC4)n(C)n2)c1 | 16.3%
O=C(c1cn2cc(-c3ccc(F)c(Cl)c3)ccc2n1)N1CCOCC1 | 16.9%
COc1cccc(CN2COc3ccc4c(c3C2)OC(=Cc2cccnc2)C4=O)c1 | 3.4%
O=C(Cc1nc(-c2ccccn2)n[nH]1)NC1CCCCCC1 | 98% (active)
N#CC1=C(N)C(C#N)(C#N)C(c2ccc(C3C4CCCC=C4C(C#N)=C(N)C3(C#N)C#N)cc2)C2CCCC=C12 (stereo not given) | 81.2% (active)
O=C(c1cnc(-c2ccccc2)nc1N1CCSCC1)N1CCCCC1 | 18.3%
COc1cccc(NC(=O)c2cc3cc4cc(OC)ccc4nc3s2)c1 | 7%
CCN(c1ccc(F)cc1)S(=O)(=O)c1ccc2[nH]cc(C(=O)NCCN(C)C)c(=O)c2c1 | 3%
O=C(CC1CCCCC1)N1CCC(COc2ccc(C(=O)N3CCCCC3)cc2)CC1 | -1.76%
O=C1OC(/C=C/c2cccc(Cl)c2Cl)=NC/1=C\c1cccc([N+](=O)[O-])c1 | 1%
Cc1cc2c(cc1C)NC(c1ccc(Cl)s1)C1=C(CC(C)(C)CC1=O)N2 (stereo not given) | 51% (active)
CC(C)(CCl)C(=O)N1CCN(c2cc(Oc3ccc(F)c(F)c3)ncn2)CC1 | 6.2%
O=C(NC(Nc1cccc([N+](=O)[O-])c1)C(Cl)(Cl)Cl)c1ccc(Br)cc1 (stereo not given) | 76% (active)

Structure (SMILES) | inhibition
N#Cc1ccc(C(=O)N2CCCC(c3ccnc(Nc4cccc(F)c4)n3)C2)cc1 (stereo not given) | 6.41%
O=C(CN1C(=O)C(c2ccccc2)=NC12CCCCC2)Nc1ccc(Cl)cc1 | 50.9% (active)
COc1ccc2cc(-c3nnc(NC4CCCCC4)s3)c(=O)oc2c1 | -11%
N#Cc1ccc(C(=O)N2CCC(COc3ccc(C(=O)N4CCCC4)cc3)CC2)cc1 | 3.57%
Cc1ccc(-c2nc3s/c(=C\c4ccccc4)c(=O)n3n2)cc1 | 7%
COc1cc(OC)c(OC)cc1/C=C1/CC/C(=C\c2cc(OC)c(OC)cc2OC)C1=O | 23%
COCc1cc(C)nc2sc(C(N)=O)c(N)c12 | -5%
CCOc1ccccc1/C=C1\N=C(c2ccc([N+](=O)[O-])cc2Cl)OC1=O | -1%
Cc1cccc(NC(=O)c2cc(F)ccc2F)n1 | -3%
Brc1ccc2c(c1)CCCN2 | 10%
CCC(=O)Nc1ccc(S(=O)(=O)N2CCN(C)c3ccccc32)cc1 | -1.8%
O=c1[nH]c(CSCCO)nc2c1C1(CCCCC1)Cc1ccccc1-2 | 16.8%
CCCOc1ccc(C2C3=C(CC(C)(C)CC3=O)Nc3ccc4ncccc4c32)cc1 (stereo not given) | 49%
CC(C)C1(CCN(Cc2ccc3c(c2)OCO3)C(=O)c2ccco2)CCOC(C)(C)C1 (stereo not given) | -2.26%
CCC(CC)NC(=O)C1CCc2nc(N3CCN(C(C)=O)CC3)sc2C1 (stereo not given) | 11.6%
CCNC(=O)c1cccc(N2CCNC(c3ccccc3)C2)n1 (stereo not given) | 2.6%
Cc1ccc2[nH]cc(CCN3CC(C(=O)N4CCN(c5ccccc5)CC4)CC3=O)c2c1 (stereo not given) | 45.4%
O=C1CS/C(=C(\C(Cl)=C(Cl)Cl)[N+](=O)[O-])N1c1ccc(Cl)cc1 | 33%
O=C(Nc1ccc2c(c1)OCCO2)C1CCc2sc(C(=O)N3CCCC3)cc2C1 (stereo not given) | 12.3%
CS(=O)(=O)N1CCc2cc(NC(=O)Nc3cccc(C(F)(F)F)c3)ccc21 | 16.1%
COc1cc(NC(=O)c2ccccc2OC)c(OC)cc1Cl | 9%
O=C1C(Nc2cccc(Cl)c2)=C(N2CCOCC2)C(=O)c2ccccc21 | 59% (active)
O=[N+]([O-])c1cc(Cl)ccc1N1CCCNCC1 | -0.3%

Structure (SMILES) | inhibition
CC(C)N1COc2ccc3c(=O)c(-c4ccccc4)coc3c2C1 | -2.5%
O=C1NC2(CCN(C(=O)c3ccccc3)CC2)Nc2cc(Cl)ccc21 | -7.3%
CC(=O)c1cc2c3c(c1)C1C=CCC1C(c1cccc([N+](=O)[O-])c1)N3CC1CC=CC21 (stereo not given) | 97% (active)
O=C1C(Nc2ccc(Br)cc2)=CC(=NS(=O)(=O)c2cccs2)c2ccccc21 | 80% (active)
CN(C)C(=O)c1cnn(-c2ccccc2)c1-n1cccc1 | 2.9%
COc1ccc(C)cc1NC(=O)C1CN(C(=O)c2ccncc2)CC12CCCCC2 (stereo not given) | 41.7%
CN(C)C(=O)C1CCN(c2nc3ccc(-c4cccc(F)c4)nc3s2)CC1 | 0.2%
O=C(c1ccc(F)cc1)N1CCC(c2nc(-c3ccccc3)n[nH]2)CC1 | 12.2%
CC1C(=O)N(c2ccccc2-c2ccccc2)CCN1C(=O)C1CCCC1 (stereo not given) | 3.1%
CCS(=O)(=O)N1CCCC(OCc2nc(CCOC)no2)C1 (stereo not given) | -8.91%
CN(C)Cc1c(O)ccc2c1OC(=Cc1cccs1)C2=O | 1.1%
CC(C)OCCCNC(=O)CN1C(=O)/C(=C/c2cccc(Cl)c2)Sc2ccccc21 | 9%
Oc1cccc(N=Cc2cc(Cl)cc(Cl)c2O)c1 | 98% (active)
CC(=O)NCc1csc(C2CCN(S(=O)(=O)c3ccc(C)cc3C)CC2)n1 | 6.65%
COc1ccc(CC(=O)N2CCc3c(c(C(=O)NCc4cccc(C)c4)nn3C)C2)cc1 | 40.5%
O=C(c1cccs1)N1CCN(c2cc(-c3cccnc3)[nH]n2)CC1 | -4.79%
CCCc1ccc(OCC(O)CN2CCN(C(=O)OCC)CC2)cc1 (stereo not given) | 24.7%
O=C(NCCN1CCOCC1)Nc1ccccc1F | -6.5%
Cc1ccc(F)cc1NC(=O)CSc1nnc(-c2ccco2)c(-c2ccco2)n1 | 86% (active)
CC12C=CC(O1)C1C(=O)N(c3ccc(Cl)c(C(=O)O)c3)C(=O)C12 (stereo not given) | -2%
c1ccc(CSc2nnc(-c3ccco3)c(-c3ccco3)n2)cc1 | 85% (active)
